ChEMBL document CHEMBL3988442, “University of Dundee, Small-Polar-MMV Screening Library” (2021)
The campaign covered roughly 48,000 compounds. About 13,000 (27%) showed an effect of 50% or more. The list shows a part of the results.

test system: Wolbachia pipientis; assay: Anti-Wolbachia Cell-Based Screen; type: functional; design: scale not given: in the data most compounds retested in dose-response had high values; settings: 5 µM

Compound | Percent Effect [%]
COc1ccc(CCNC(=O)C2CCOC2)c(Cl)c1 (stereo not given) | -19.93
Cc1nn(C)c(Oc2ccc(Cl)cc2)c1CN1CC[C@H](CO)[C@@H](O)C1 | -1.259
CN(Cc1ccon1)C(=O)CN1C(=O)OC(C)(C)C1=O | -6.77
CC1(c2ccccc2)CCC(=O)N(CCN2CCOC2=O)C1 (stereo not given) | -0.3831
NC(=O)CN1CCC(C(=O)NCCc2nc(-c3ccccc3)cs2)CC1 | 3.799
N#Cc1cccc(NC(=O)CCn2nc(-c3cccs3)oc2=O)c1 | 113.1
O=C(O)C(F)(F)F.O=C(O)C(F)(F)F.O=C(c1ccsc1)N1CCOC2(CCN(Cc3cccnc3)CC2)C1 | -15.45
COc1cc2c(cc1OC)CN(C(C(=O)O)c1c(C)nn(C)c1C)CC2 (stereo not given) | 14.43
Cc1nc(C)n(CC2CCCN(Cc3cccnc3)C2)n1 (stereo not given) | 89.08
CNc1nc(C2CCCN2C(C)=O)nc2c1CCN(CC1CC1)C2 (stereo not given) | -2.53
COC(=O)Cn1c(=O)nc2n1C(=O)N(c1ccc(Cl)cc1)C2 | 5.835
CCn1ccc(CN(C)C(=O)CSc2nnc(N)s2)n1 | 5.02
CC(C)CN1CC2(CCN(C(=O)C(O)c3cccc(Cl)c3)CC2)CC1=O (stereo not given) | 4.909
COc1cc(NC(=O)Cn2ccc3sc(C)cc3c2=O)cc(OC)c1 | -10.49
CO[C@@H]1CCN(C(=O)Cc2ccc(F)cc2)[C@@H]1Cc1cccnc1.O=C(O)C(F)(F)F | 111.8
CSCC(=O)Nc1ncn(Cc2cccc(Br)c2)n1 | 13.99
O=C(O)c1ccc(N2CCC(Oc3ccc(Cl)cc3)CC2)nc1 | 7.355
COc1cccc2[nH]cc(CCNC(=O)N3CCCC3CO)c12 (stereo not given) | -6.356
CS(=O)(=O)CCCNC1(c2cccc(Cl)c2)CCCC1 | -3.433
CCC(NCCn1cc(C)cn1)C(=O)Nc1cc(C)on1 (stereo not given) | -26.17
O=C(O)C(F)(F)F.O=S1(=O)NCC2(CCN(c3ncccn3)CC2)COc2ccccc21 | 7.267
Cn1c(=O)c2cc(C(=O)NCc3ccccn3)ccc2n(C)c1=O | 80.97
Cc1ccc(C)c(-n2nnnc2SCN2CCCCC2=O)c1 | -6.055
COCCCNC(=O)C1CCN(CC2(O)CCC(C)CC2)CC1 (stereo not given) | -1.754
CCCN1CCCC2(CCN(C(=O)CCCn3cncn3)C2)C1=O (stereo not given) | -10.51

Compound | Percent Effect [%]
Cc1noc(NCc2cn(C)nc2-c2cccnc2)n1 | 76.51
Cc1cc(N(C)CCN(C)C)n2nc(C)cc2n1 | -8.762
O=C(CSc1nc2c(cnn2CCO)c(=O)[nH]1)N1CCCCCC1 | -26.62
CC(=O)N1CCN(Cc2ccc(Cl)c(F)c2)CC(O)C1 (stereo not given) | 3.004
CC(=O)NCC(=O)N1CCn2cc(CN3CCN(C)CC3)nc2C1.O=C(O)C(F)(F)F.O=C(O)C(F)(F)F | -9.16
O=C(c1cccc(S(=O)(=O)NCCCc2ncc[nH]2)c1)N1CCOCC1 | -4.417
O=C(C1CC1)N1C[C@H]2CCCN(S(=O)(=O)c3cccc(F)c3)[C@H]2C1 | 149
O=C(Cc1ccc(S(=O)(=O)C(F)F)cc1)N1CCCC1 | -6.682
CN1CCOC(CNCc2cnc(C(C)(C)C)s2)C1 (stereo not given) | 83.62
CC(C(=O)NCc1ccnc(N2CCCC2)c1)n1cncn1 (stereo not given) | -10.11
CN(Cc1cn2c(n1)CN(C(=O)C1CCOCC1)CC2)Cc1ccco1 | -9.912
Cc1cc2ccccc2n1CCC(=O)N1CCC[C@H]1C(N)=O | -2.793
Cc1noc(C)c1CN(C)Cn1nccc1-c1cccnc1 | -3.571
CCN(C)C(=O)C1(c2ccc(F)cc2F)CCC1 | -1.611
Cc1cc(C)nc(CCNc2nccc(CCC(F)(F)F)n2)n1 | -9.076
O=C(CCc1cscn1)NS(=O)(=O)c1ccc2ccccc2c1 | 3.955
CC(C)C(=O)NCC(=O)N(C)C1CCCN(C2Cc3ccccc3C2)C1 (stereo not given) | -0.79
Cc1ccc(OC2(C(=O)O)CCN(C(=O)c3cccs3)CC2)cn1 | -10.49
Cc1cccc(NCCNc2ccc(C#N)cn2)n1 | 14.53
CCC(=O)N1CCN(Cc2cc(-c3ccncc3)nn2C)CC1 | -2.828
O=C(CSC1=NS(=O)(=O)c2cc(F)ccc2N1)Nc1ccc(Cl)c(Cl)c1 | 112.6
COCCN1C(=O)C2(CCC(C(=O)Nc3cccc(C)c3)CC2)N=C1C (stereo not given) | -14.6
COCCN(Cc1ccccc1Cl)c1nc(CCN)nc2ccccc12 | 116.2
Cl.Cn1nc(C2CCCN(Cc3cccc(F)c3)C2)c2nccnc21 (stereo not given) | 5.539
COc1cccc(CN2CCCCCC2c2cccs2)c1OC (stereo not given) | 128.6

Compound | Percent Effect [%]
CN(C)C(=O)N1CCCn2nc(CNC(=O)CCc3ccsc3)cc2C1 | -5.491
c1cn(CC2CCOCC2)c(-c2cc(CN3CCCC3)cs2)n1 | 5.864
CCc1nnc(C2Cc3ccccc3CN2Cc2nc(C)no2)o1 (stereo not given) | 88.09
COCC(=O)N1CCC(c2nccn2CC2CC2)CC1 | -30.12
Cc1ncsc1C(=O)N1CCCCC1c1cc2nc(C)c(C)c(O)n2n1 (stereo not given) | 146.5
COC(CNC(=O)CNC(=O)c1ccccc1)c1cccc(Cl)c1 (stereo not given) | -36.87
Cc1n[nH]cc1CNC1(c2ccc(Br)cc2)CC1 | -6.578
Cc1noc(C)c1CNC(=O)Nc1ccc(N2CCOC2=O)cc1 | 99.13
O=C(c1ccco1)N1CCO[C@@H]2CN(c3ncc(F)cn3)CC[C@@H]2C1 | -7.545
Cc1ccc(-n2nnc(C(=O)NS(C)(=O)=O)c2C2CC2)cc1 | -4.729
CCOc1cc(C)ccc1NC(=O)N(C)Cc1cnn(C)c1 | 5.553
CC(C)(C)c1ncc(CNCC2CN(C3CC3)CCO2)s1 (stereo not given) | 77.82
Cc1noc(C)c1CC(=O)N1CCCC(n2ccnc2C)C1 (stereo not given) | 104.6
CC(C)c1nn(C)c(N(C)C)c1CNCc1cscn1.Cl | -8.215
COc1cccc([C@@H]2CN(C3CSCCSC3)C[C@H]2C(=O)O)c1 | -1.681
CC(C)N1CCC(c2n[nH]cc2S(C)(=O)=O)CC1 | 115.7
CN(C)c1ccc(CNC(=O)NCCc2cn3ccccc3n2)cn1 | 118.9
Cc1nc(CNCc2ccc(N3CCC(CO)CC3)nc2)cs1 | -0.2455
CCCn1ncc(-c2ccnc(NC3CCSC3)n2)c1C (stereo not given) | -13.99
CS(=O)(=O)N1CCOC2(CCCN(c3cnccn3)C2)C1.O=C(O)C(F)(F)F (stereo not given) | -3.383
COCCN1CCCn2c(nc(CNC(=O)COC)cc2=O)C1.O=C(O)C(F)(F)F | 101.5
COc1ccc(C(=O)NCC(c2cccn2C)N2CCCC2)c(OC)c1 (stereo not given) | 6.724
CCOc1cc(Cl)ccc1CNC(=O)N1CCCC(CO)C1 (stereo not given) | -9.935
Cc1nc(C)n(C2CCCN(C(=O)CCCOc3ccccc3)C2)n1 (stereo not given) | 1.016
O=C(COc1ccc2c(c1)CCC2)NS(=O)(=O)c1cncc(Br)c1 | -16.45

Compound | Percent Effect [%]
CO[C@@H]1CCN(c2ncc(F)cn2)[C@H]1Cc1cnn(C)c1 | 112
COc1ccc(C(=O)N2Cc3cc(C)ccc3OCC2CN(C)C)cc1.Cl (stereo not given) | 72.78
CC(C)N(C)S(=O)(=O)N(Cc1cccs1)Cc1cccs1 | -8.549
CN(CCc1ccncc1)C(=O)C1CSCN1C(=O)C1CCCC1 (stereo not given) | -15.81
Cc1ncnc(N2CCCN(c3nc4ccccc4s3)CC2)c1C | -5.721
Cc1nc(Cn2c3c(ccc2=O)CC(N)CC3)cs1 (stereo not given) | 90.15
N#Cc1ccc(CN2C[C@@H](F)[C@@H](OCc3nc4cnccc4[nH]3)C2)cc1 | -2.578
COc1cccc(S(=O)(=O)CCN2CCN(CC(F)F)CC2)c1 | 1.442
CC(C)c1n[nH]c(C2CN(C(=O)c3csnn3)CCO2)n1 (stereo not given) | 4.906
Cc1cccc(C)c1OCCC(=O)N1CCC(c2nncn2C)CC1 | 0.8719
Cc1ncccc1O[C@H]1CCN(C(=O)Cc2cccs2)CC[C@@H]1O | 6.577
c1ccc(N2CCN(Cc3cnc(C4CCCCO4)nc3)CC2)cc1 (stereo not given) | 50.77
COCCNC(=O)[C@H]1CO[C@H]2CCN(Cc3cccs3)C[C@H]2C1 | 107.4
CN(C)c1ccc(CN2CCC(C(O)Cc3ccccc3)CC2)cn1 (stereo not given) | 1.983
Cc1ncc(COc2ccc(N(C)S(C)(=O)=O)cc2)s1 | -0.05196
CS(=O)(=O)CCCOc1cccc(-n2cccn2)c1 | -22.07
CCn1cnc(NC(=O)N2CCCC(c3ccccc3)CC2)n1 (stereo not given) | 1.274
O=C(Nc1ccc(F)c(Br)c1)N1CCCC1 | 7.891
CC1CCN(C(=O)c2cc(NC(=O)c3ccccc3)n(C)n2)CC1 | 70.66
NC(=O)Nc1cccc(CNC(=O)CCCOCc2ccccc2)c1 | -14.12
CCOc1ccccc1C(C(=O)O)N(C)Cc1cc(C)[nH]n1 (stereo not given) | 105.4
CCC(C)NC(=O)Cn1ncc2c1c(C)nn2CC (stereo not given) | 78.16
O=C(c1ccccn1)N1CCC(Oc2cccnc2)CC1 | -15.11
CCCc1nnc(N2CCC(N3CCN(CCO)CC3)CC2)o1 | -3.287
O=C(NCc1nc(C2CC2)no1)N1CCOC(c2cccc(F)c2)C1 (stereo not given) | -4.4
